# Results taken from PubChem BioAssay AID1561 (National Center for Advancing Translational Sciences (NCATS), 2009).
# The source made the active and inactive calls. Calls follow the shape of the dose curve; as a rule, active = well fitted curve in the direction sought with a large enough effect; inactive = no such curve, though single readings can be large or run the other way.
# Experiment: Secondary Assay for lipid storage modulators. Cytotoxcity
# Conditions: Drosophila S3 cells viability, CellTiter-Glo luminescence, 24 h; series mostly up to 46.1 µM
# Text: NIH Molecular Libraries Probe Production Centers Network [MLPCN] NIH Chemical Genomics Center [NCGC] MLPCN Grant: TBA Assay Submitter (PI): Beller, Mathias; Max-Planck-Institut fur Biophysikalische Chemie, Germany. NCGC Assay Overview: Storing lipids as a reservoir for energy or the anabolism of elementary metabolites is a common feature of probably all cells and is conserved from bacteria to humans. The universal cellular lipid storage organelle is the so-called lipid storage droplet (LD). Although ubiquitous, LDs share a simple structure composed of a hydrophobic core that harbors the storage lipids, which is shielded by a droplet-specific phospholipid monolayer to which proteins are attached. The current model of LD biogenesis involves an incorporation of the lipid core into the membrane leaflets of the endoplasmic reticulum (ER) followed by a subsequent budding-like maturation of a LD, which ultimately pinches off. Once released, LD volume can increase by localized lipogenesis or fusion of existing droplet. Storage lipids are re-mobilized enzymatically by lipase activity. […]
# Assay Protocol Summary: Cytotoxcity assay was performed with embryonic Drosophila S3 cells (Bloomington Drosophila Genomics Resource Center [DGRC]). […] Luminescence was detected on the Perkin Elmer ViewLux.
row,SMILES,outcome
1,COC(=O)c1ccccc1NC(=O)c1ccc(F)cc1,inactive
